Measured values: PubChem BioAssay (Tox21)
Inconclusive results are not listed. The source made the active and inactive calls. Unless noted, calls follow the shape of the full dose curve.

Key:
[1] = Nuclear factor erythroid 2-related factor 2/antioxidant responsive element (Nrf2/ARE) small molecule agonists: qHTS cell viability counter screen in human keratinocytes (AID 1919968; active = well fitted curve in the direction sought with a large enough effect in the repeat runs; an effect the other way counts as inactive or inconclusive; also: nearly all actives have a fitted effect of over 55% in size)
How it was run: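 Stably transfected HaCaT (KeratinoSens), 1,500/well. Test agents in DMSO were applied for 23 h, 37 C/5% CO2. CellTiter-Fluor was incubated 1 h before the fluorescence read.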

[2] = target: Gonadotropin-releasing hormone receptor (Homo sapiens) (UniProt P30968); experiment: Human gonadotropin-releasing hormone receptor (GnRHR) small molecule agonists, calcium flux assay in GnRHR-HEK293 cells (AID 1920063); also: nearly all actives have a fitted effect of over 35% in size
Sequence of Gonadotropin-releasing hormone receptor (Homo sapiens) (P30968 whole entry, looked up): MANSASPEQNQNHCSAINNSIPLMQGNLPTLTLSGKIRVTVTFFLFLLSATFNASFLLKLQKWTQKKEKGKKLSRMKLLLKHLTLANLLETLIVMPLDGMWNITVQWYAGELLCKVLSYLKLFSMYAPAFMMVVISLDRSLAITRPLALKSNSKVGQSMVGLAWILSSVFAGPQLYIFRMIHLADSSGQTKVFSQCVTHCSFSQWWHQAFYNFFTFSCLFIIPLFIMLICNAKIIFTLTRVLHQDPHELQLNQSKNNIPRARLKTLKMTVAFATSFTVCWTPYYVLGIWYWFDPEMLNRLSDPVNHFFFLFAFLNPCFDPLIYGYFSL
How it was run: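 Stable human GnRHR HEK293 line. 18 h plating, then calcium dye for 1 h at 37 C. Agonist-mode compound addition from DMSO stocks; fluorescence monitored 3 min.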

[3] = target: KiSS-1 receptor (Homo sapiens) (UniProt Q969F8); experiment: Human kisspeptin (KISS1R) small molecule agonists, calcium flux assay in KISS1R-HEK293 cells (AID 1920064; active = well fitted curve in the direction sought with a large enough effect in the repeat runs; an effect the other way counts as inactive or inconclusive)
Sequence of KiSS-1 receptor (Homo sapiens) (Q969F8 whole entry, looked up): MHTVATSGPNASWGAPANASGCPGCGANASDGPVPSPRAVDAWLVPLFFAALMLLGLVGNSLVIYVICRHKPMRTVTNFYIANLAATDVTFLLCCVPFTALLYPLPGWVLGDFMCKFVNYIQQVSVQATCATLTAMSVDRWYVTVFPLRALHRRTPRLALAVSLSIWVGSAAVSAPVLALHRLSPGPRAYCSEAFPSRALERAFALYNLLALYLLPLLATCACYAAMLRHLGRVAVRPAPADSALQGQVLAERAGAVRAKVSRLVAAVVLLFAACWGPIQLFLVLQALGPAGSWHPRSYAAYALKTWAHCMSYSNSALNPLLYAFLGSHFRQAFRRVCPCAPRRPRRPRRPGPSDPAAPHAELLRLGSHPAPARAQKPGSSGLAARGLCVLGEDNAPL
How it was run: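 After overnight (18 h) culture at 37 C/5% CO2, human KISS1R-HEK293 cells received calcium dye for 1 h, then test compound; emission at 540 nm (excitation 480 nm) was tracked for 3 min.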

[4] = G protein-coupled receptor (GPCR) small molecule agonists, calcium flux assay: HEK293 wild type cell line counter screen (AID 1920065)
How it was run: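 Following 18 h incubation at 37 C/5% CO2, plates got calcium dye for 1 h; compounds, ATP or DMSO were then pinned in and fluorescence followed kinetically (480/540 nm).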

[5] = p53 small molecule agonists, cell-based qHTS assay with human liver microsomes (AID 1963577)
How it was run: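 Fluorescence of the beta-lactamase reporter in p53RE-bla cells, detected with LiveBLAzer substrate (2 h, room temperature, dark), served as the read-out after 16 h compound exposure at 37 C with human liver microsomes and NADPH, each 0.5 mg/mL final.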

[6] = p53 small molecule agonists, cell-based qHTS assay with rat liver microsomes (AID 1963578)
How it was run: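 Cells carrying a p53 response element–beta-lactamase reporter were plated and rested 5 h, then dosed with compound in DMSO plus rat liver microsomes and NADPH, each at 0.5 mg/mL final. After 16 h at 37 C, LiveBLAzer substrate was added for 2 h.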

[7] = p53 small molecule agonists, cell-based qHTS assay with human liver microsomes: qHTS cell viability counter screen (AID 1963579); also: nearly all actives have a fitted effect of over 45% in size
How it was run: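 Cytotoxicity counter screen: p53RE-bla, 4,000 cells/well; 5 h settle, 37 C/5% CO2; cpd + HLM 0.5 mg/mL + NADPH 0.5 mg/mL (final); 16 h, 37 C; CellTiter-Glo, 30 min RT, luminescence.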

[8] = p53 small molecule agonists, cell-based qHTS assay with rat liver microsomes: qHTS cell viability counter screen (AID 1963580); also: nearly all actives have a fitted effect of over 45% in size
How it was run: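 Cytotoxicity counter screen: intracellular ATP read by CellTiter-Glo luminescence in the p53 reporter wells. HCT-116 p53RE-bla cells were treated for 16 h at 37 C alongside rat liver microsomes and NADPH, each 0.5 mg/mL final.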

[9] = p53 small molecule agonists, cell-based qHTS assay: qHTS cell viability counter screen (AID 1963581); also: nearly all actives have a fitted effect of over 45% in size
How it was run: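 qHTS counter screen: 16 h compound exposure at 37 C of p53RE-bla HCT-116 cells (4,000 per well, seeded 5 h prior), cell viability by ATP luminescence.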

[10] = p53 small molecule agonists, cell-based qHTS assay (AID 1963582; active = well fitted activation curve with a large enough effect in the signal ratio in the repeat runs, not every such curve was filed as active; the % refers to the signal ratio)
How it was run: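 Measured: fluorescence from cleaved LiveBLAzer substrate. System: p53RE-bla cells, 16 h compound treatment at 37 C, 2 h substrate step at room temperature.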

[11] = cAMP Responsive Elements (CRE) small molecule agonists, cell-based qHTS assay (AID 1963590)
How it was run: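 Test agents in DMSO were incubated 3 h at 37 C/5% CO2 with CRE-bla HEK 293T cells seeded 18 h earlier; LiveBLAzer B/G FRET substrate was added and read after 2 h at room temperature.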

[12] = cAMP Responsive Elements (CRE) small molecule antagonists, cell-based qHTS assay (AID 1963591; active = well fitted inhibition curve with a large enough effect in the signal ratio in the repeat runs, not every such curve was filed as active; the % refers to the signal ratio)
How it was run: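 Reporter line CRE-bla HEK 293T in dialyzed-FBS DMEM; cells preincubated 18 h, treated 3 h with compound plus NKH477 (0.25 uM final); LiveBLAzer FRET, 2 h RT.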

[13] = target: Beta-2 adrenergic receptor (Homo sapiens) (UniProt P07550); experiment: Adrenergic beta2 receptor (ADRB2) small molecule antagonists, cell-based qHTS assay (AID 1963592); also: series mostly up to about 92 µM; nearly all actives have a fitted effect of over 50% in size
Sequence of Beta-2 adrenergic receptor (Homo sapiens) (P07550 whole entry, looked up): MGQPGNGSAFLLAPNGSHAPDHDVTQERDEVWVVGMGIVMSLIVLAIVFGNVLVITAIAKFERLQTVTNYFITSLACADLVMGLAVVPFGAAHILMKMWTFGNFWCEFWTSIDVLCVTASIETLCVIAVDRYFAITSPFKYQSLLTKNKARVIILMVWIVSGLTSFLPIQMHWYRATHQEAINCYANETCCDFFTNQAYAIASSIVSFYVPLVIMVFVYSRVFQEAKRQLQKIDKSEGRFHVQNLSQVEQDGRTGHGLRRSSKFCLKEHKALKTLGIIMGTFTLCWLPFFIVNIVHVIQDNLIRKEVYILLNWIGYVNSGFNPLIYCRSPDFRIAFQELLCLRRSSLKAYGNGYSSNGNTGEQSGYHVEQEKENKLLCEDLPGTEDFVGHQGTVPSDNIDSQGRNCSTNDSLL
How it was run: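 Assay format: CHO-ADRB2 cells, 18-20hr seeding at 37C/5% CO2, then compound plus 1nM isoproterenol agonist mix for 0.5hr RT. Homogeneous time-resolved fluorescence cAMP detection after 1hr, expressed as 665/615 nm ratio.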

[14] = target: D(2) dopamine receptor (Homo sapiens) (UniProt P14416); experiment: Dopamine D2 receptor (DRD2) small molecule agonists, cell-based qHTS assay (AID 1963594); also: nearly all actives have a fitted effect of over 35% in size
Sequence of D(2) dopamine receptor (Homo sapiens) (P14416 whole entry, looked up): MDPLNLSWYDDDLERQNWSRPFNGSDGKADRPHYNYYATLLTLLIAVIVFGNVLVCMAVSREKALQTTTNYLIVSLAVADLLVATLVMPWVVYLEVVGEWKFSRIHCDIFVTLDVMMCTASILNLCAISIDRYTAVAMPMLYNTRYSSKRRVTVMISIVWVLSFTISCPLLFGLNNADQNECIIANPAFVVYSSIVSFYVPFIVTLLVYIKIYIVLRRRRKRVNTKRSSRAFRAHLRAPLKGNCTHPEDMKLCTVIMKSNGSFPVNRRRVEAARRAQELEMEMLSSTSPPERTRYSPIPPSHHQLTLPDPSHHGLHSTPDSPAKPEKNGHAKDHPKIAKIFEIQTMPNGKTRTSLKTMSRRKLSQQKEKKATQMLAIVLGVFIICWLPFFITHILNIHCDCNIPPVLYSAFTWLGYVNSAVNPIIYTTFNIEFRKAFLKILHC
How it was run: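 cAMP accumulation in DRD2-HEK293 cells measured by HTRF after 1 h detection; compounds added 10 min before NKH477 (200nM […]) forskolin-analogue stimulation, 30 min at room temperature, with Ro20-1724 present at 0.1 mM final.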

[15] = target: D(2) dopamine receptor (Homo sapiens) (UniProt P14416); experiment: Dopamine D2 receptor (DRD2) small molecule antagonists, cell-based qHTS assay (AID 1963595; active = well fitted inhibition curve with a large enough effect in the signal ratio in the repeat runs, with a control signal flat; the % refers to the signal ratio)
How it was run: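 HTRF cAMP read-out at 665 and 620 nm emission (340 nm excitation). Antagonist mode: compounds were tested against 12 nM quinpirole in DRD2-HEK293 cells, with 200 nM NKH477 raising cAMP and 0.1 mM Ro20-1724 blocking its breakdown.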

[16] = target: 5-hydroxytryptamine receptor 2A (Homo sapiens) (UniProt P28223); experiment: 5-hydroxytryptamine receptor 2A (HTR2A) small molecule antagonists, cell-based qHTS assay (AID 1963586); also: nearly all actives have a fitted effect of over 45% in size
Sequence of 5-hydroxytryptamine receptor 2A (Homo sapiens) (P28223 whole entry, looked up): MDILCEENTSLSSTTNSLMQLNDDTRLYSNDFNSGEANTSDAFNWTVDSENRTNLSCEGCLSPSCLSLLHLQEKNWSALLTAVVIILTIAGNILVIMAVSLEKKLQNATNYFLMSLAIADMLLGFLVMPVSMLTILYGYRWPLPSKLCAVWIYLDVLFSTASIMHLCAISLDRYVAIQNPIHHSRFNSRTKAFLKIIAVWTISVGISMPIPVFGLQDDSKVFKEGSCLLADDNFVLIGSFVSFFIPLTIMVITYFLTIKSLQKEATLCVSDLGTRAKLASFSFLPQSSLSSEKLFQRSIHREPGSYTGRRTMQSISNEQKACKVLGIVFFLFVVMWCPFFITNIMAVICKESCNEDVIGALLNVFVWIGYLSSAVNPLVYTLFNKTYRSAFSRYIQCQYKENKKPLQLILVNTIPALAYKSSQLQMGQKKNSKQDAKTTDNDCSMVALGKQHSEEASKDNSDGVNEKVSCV
How it was run: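 CHO cells stably expressing human HTR2A were plated for 18 h at 37 C, then loaded with calcium dye for 1 h. Compounds were preincubated 5 min at room temperature before DOI (4 nM solution) was added. Kinetic fluorescence was read for 3 min.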

[17] = target: Muscarinic acetylcholine receptor M1 (Homo sapiens) (UniProt P11229); experiment: Cholinergic receptor muscarinic 1 (CHRM1) small molecule antagonists, cell-based qHTS assay (AID 1963588); also: nearly all actives have a fitted effect of over 40% in size
Sequence of Muscarinic acetylcholine receptor M1 (Homo sapiens) (P11229 whole entry, looked up): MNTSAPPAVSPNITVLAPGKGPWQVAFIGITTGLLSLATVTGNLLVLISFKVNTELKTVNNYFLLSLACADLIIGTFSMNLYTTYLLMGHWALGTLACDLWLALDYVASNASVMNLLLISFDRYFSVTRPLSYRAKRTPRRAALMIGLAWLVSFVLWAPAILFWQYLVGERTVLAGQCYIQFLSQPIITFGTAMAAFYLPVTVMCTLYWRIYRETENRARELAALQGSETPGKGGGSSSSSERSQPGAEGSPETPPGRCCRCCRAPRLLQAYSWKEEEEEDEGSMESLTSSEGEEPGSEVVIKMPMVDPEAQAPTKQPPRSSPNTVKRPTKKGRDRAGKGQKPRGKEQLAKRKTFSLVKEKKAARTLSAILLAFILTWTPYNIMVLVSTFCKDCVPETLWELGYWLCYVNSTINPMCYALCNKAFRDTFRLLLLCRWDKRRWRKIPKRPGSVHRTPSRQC
How it was run: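 Compounds were tested at 15 concentrations in three independent runs. Dye-loaded CHRM1-CHO cells were exposed 5 min at room temperature before stimulation by acetylcholine added at 50nM. Intracellular calcium was read kinetically on FDSS for 3 min.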

[18] = target: Muscarinic acetylcholine receptor M1 (Homo sapiens) (UniProt P11229); experiment: Cholinergic receptor muscarinic 1 (CHRM1) small molecule agonists, cell-based qHTS assay (AID 1963589); also: nearly all actives have a fitted effect of over 35% in size
How it was run: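 Kinetic fluorescence (1 s intervals) of calcium-sensitive dye in human M1 CHO cells after compound addition; cells pre-incubated 18 h at 37 C/5% CO2 and dye-loaded 1 h.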

[19] = target: 5-hydroxytryptamine receptor 2A (Homo sapiens) (UniProt P28223); experiment: 5-hydroxytryptamine receptor 2A (HTR2A) small molecule agonists, cell-based qHTS assay (AID 1963587); also: nearly all actives have a fitted effect of over 30% in size
How it was run: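 Kinetic calcium-flux fluorescence (2 min, 1 sec intervals) after compound addition in agonist mode. HTR2A-CHO cells were cultured 18 h, then dye-loaded 1 h at 37 C.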
% is scaled to controls: 0 for no effect and ±100 for the full control effect.

C[C@](N)(Cc1ccc(O)cc1)C(=O)O
inactive: activity change, negative = cytotoxicity [1] 5.45% [at 8.39 µM] | activity change [2] -1.06% [at 5.22 µM, hits give high values] | activation [3] -0.73% [at 6.97 µM] | activation [4] 0.0455% [at 5.23 µM] | activation [5] 3.02% [at 5.99 µM] | activation [6] -3.92% [at 5.99 µM] | activity change, negative = cytotoxicity [7] 8.09% [at 5.99 µM] | activity change, negative = cytotoxicity [8] -5.36% [at 5.99 µM] | activity change, negative = cytotoxicity [9] -19.4% [at 5.99 µM] | activation [10] -6.7% [at 5.99 µM] | activation [11] -0.0581% [at 8.39 µM] | activity change, negative = inhibition [12] 2.35% [at 8.39 µM] | activity change, negative = inhibition [13] 3.74% [at 8.39 µM] | activation [14] -6.61% [at 8.39 µM] | activity change, negative = inhibition [15] -5.15% [at 8.38 µM]

C=CC(=O)OCCOc1ccccc1
inactive: Potency [1] | Potency [2] | Potency [3] | Potency [4] | Potency [5] | Potency [6] | Potency [7] | Potency [8] | Potency [9] | Potency [10] | Potency [16] | Potency [17] | Potency [18] | Potency [13] | Potency [14] | Potency [15]

Cc1cc(Cl)c(C)cc1Cl
inactive: Potency [1] | Potency [2] | Potency [3] | Potency [4] | Potency [5] | Potency [6] | Potency [7] | Potency [8] | Potency [9] | Potency [10] | Potency [16] | Potency [19] | Potency [17] | Potency [11] | Potency [12] | Potency [13] | Potency [14] | Potency [15]

O=C(CS)OCCOC(=O)CS
inactive: Potency [1] | Potency [2] | Potency [3] | Potency [4] | Potency [5] | Potency [6] | Potency [7] | Potency [8] | Potency [9] | Potency [10] | Potency [16] | Potency [19] | Potency [17] | Potency [18] | Potency [11] | Potency [13] | Potency [14] | Potency [15]

CC(C)CCOC(=O)c1ccc(N(C)C)cc1
inactive: Potency [1] | Potency [2] | Potency [3] | Potency [4] | Potency [5] | Potency [6] | Potency [7] | Potency [8] | Potency [9] | Potency [10] | Potency [19] | Potency [17] | Potency [18] | Potency [11] | Potency [12] | Potency [13] | Potency [14] | Potency [15]

CCCCCC(CO)CCC (stereo not drawn)
inactive: Potency [1] | Potency [2] | Potency [3] | Potency [4] | Potency [5] | Potency [6] | Potency [7] | Potency [8] | Potency [9] | Potency [10] | Potency [16] | Potency [17] | Potency [18] | Potency [11] | Potency [12] | Potency [13] | Potency [14] | Potency [15]

CCCCOC(=O)CO
inactive: Potency [1] | Potency [2] | Potency [3] | Potency [4] | Potency [5] | Potency [6] | Potency [7] | Potency [8] | Potency [9] | Potency [10] | Potency [16] | Potency [17] | Potency [18] | Potency [11] | Potency [12] | Potency [13] | Potency [14] | Potency [15]

SCCc1cnccn1
inactive: Potency [1] | Potency [2] | Potency [3] | Potency [4] | Potency [5] | Potency [6] | Potency [7] | Potency [8] | Potency [9] | Potency [10] | Potency [16] | Potency [19] | Potency [17] | Potency [18] | Potency [11] | Potency [13] | Potency [15]
